According to the supplement of paper PMC6555819:

Legend:
Assay in all cases: PBM binding z-score (relative to random genomic background probes); higher = stronger binding; sequences stand for … in GC…GCGATTGACAGCGTAGAATGAAGG
[1] = tested on: RARb homodimer (NR concentration 270 nM)
Procedure, shortened: (§1)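 Binding buffer was PBS pH 7.4 with 2% milk, 0.02% Triton X-100, 1 mM DTT, 0.2 mg/mL BSA and 0.4 mg/ml salmon testes DNA. In it, ligand-free nuclear receptor dimers were incubated 1 h on custom Agilent 4×180K protein-binding microarrays carrying double-stranded probes. Antibodies against each partner (one per run) detected binding, and z-scores were calculated against random background probes after regression normalization of scanned fluorescence.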

[2] = tested on: RARg:RXRa (NR concentration 270 nM, RXRa partner concentration 90 nM)
Procedure, shortened: as §1

[3] = tested on: RARg homodimer (NR concentration 270 nM)
Procedure, shortened: as §1

[4] = tested on: RXRa DBDmut IVT, anti-RXR (DBD mutation: RXRa K156A/R161A, NR concentration 90 nM)
Procedure, shortened: as §1

[5] = tested on: RXRa homodimer (NR concentration 180 nM)
Procedure, shortened: as §1

[6] = tested on: THRa:RXRa (NR concentration 90 nM, RXRa partner concentration 90 nM)
Procedure, shortened: as §1

[7] = tested on: THRa homodimer (NR concentration 90 nM)
Procedure, shortened: as §1

[8] = tested on: VDR homodimer (NR concentration 270 nM)
Procedure, shortened: as §1

Sequence: CCTGCTAGGTCATGGTTAGCTAATCTACAGTATG
- PBM binding z-score [1]: 2.79
- PBM binding z-score [2]: 4.02
- PBM binding z-score [3]: 4.34
- PBM binding z-score [4]: 1.43
- PBM binding z-score [5]: 2.52
- PBM binding z-score [6]: 2.99
- PBM binding z-score [7]: 1.03
- PBM binding z-score [8]: -0.043

Sequence: CGTACAGGGTCAGCTAGGCCAGAGTAGGGACGGC
- PBM binding z-score [1]: 3.07
- PBM binding z-score [2]: 4.55
- PBM binding z-score [3]: 4.77
- PBM binding z-score [4]: 1.93
- PBM binding z-score [5]: 4.1
- PBM binding z-score [6]: 3.05
- PBM binding z-score [7]: 0.562
- PBM binding z-score [8]: 1.14

Sequence: TCATATAGGTAATACAGGTGGAAGTCGGCATCTA
- PBM binding z-score [1]: 0.159
- PBM binding z-score [2]: 0.56
- PBM binding z-score [3]: 0.449
- PBM binding z-score [4]: 1.5
- PBM binding z-score [5]: 1.31
- PBM binding z-score [6]: 0.353
- PBM binding z-score [7]: 0.0491
- PBM binding z-score [8]: 0.547

Sequence: CCTACTGGGTCAAAAAGGTCATTGATGCCGATAA
- PBM binding z-score [1]: 5.05
- PBM binding z-score [2]: 6.12
- PBM binding z-score [3]: 5.84
- PBM binding z-score [4]: 1.56
- PBM binding z-score [5]: 6.62
- PBM binding z-score [6]: 3.76
- PBM binding z-score [7]: 1.1
- PBM binding z-score [8]: 4.79

Sequence: TCCTATAGGTAAATGCTAGGTGAAAGTCCGATCT
- PBM binding z-score [1]: 0.372
- PBM binding z-score [2]: 0.374
- PBM binding z-score [3]: 0.00496
- PBM binding z-score [4]: 1.14
- PBM binding z-score [5]: 0.554
- PBM binding z-score [6]: 1.55
- PBM binding z-score [7]: 0.305
- PBM binding z-score [8]: -0.299

Sequence: GCGACAGGGGCAAAGCAGGTTACCATAAGGTTGG
- PBM binding z-score [1]: 1.21
- PBM binding z-score [2]: 1.06
- PBM binding z-score [3]: 0.918
- PBM binding z-score [4]: 0.664
- PBM binding z-score [5]: 1.06
- PBM binding z-score [6]: 3.83
- PBM binding z-score [7]: 0.135
- PBM binding z-score [8]: 0.281

Sequence: GCGACTGGGGCAAAGCAGGTTAGCATAAGGTTGG
- PBM binding z-score [1]: 0.654
- PBM binding z-score [2]: 0.256
- PBM binding z-score [3]: 0.429
- PBM binding z-score [4]: -0.341
- PBM binding z-score [5]: 0.0651
- PBM binding z-score [6]: 2.28
- PBM binding z-score [7]: -0.225
- PBM binding z-score [8]: -0.542

Sequence: TCTTGTAGATCAACAGGAGGTTAGGAAAGATCGA
- PBM binding z-score [1]: 0.164
- PBM binding z-score [2]: 0.361
- PBM binding z-score [3]: 0.196
- PBM binding z-score [4]: 0.233
- PBM binding z-score [5]: 0.348
- PBM binding z-score [6]: 0.437
- PBM binding z-score [7]: -0.828
- PBM binding z-score [8]: -0.458

Sequence: CCGAGTAGGTTATGGGGCACTCAGGCAACGGTGA
- PBM binding z-score [1]: 0.946
- PBM binding z-score [2]: 0.475
- PBM binding z-score [3]: 0.553
- PBM binding z-score [4]: -0.264
- PBM binding z-score [5]: 0.805
- PBM binding z-score [6]: 0.385
- PBM binding z-score [7]: 0.0948
- PBM binding z-score [8]: 0.0125

Sequence: CGTCAAAGTTCAACTTAGGTAACGTAAAGCACGC
- PBM binding z-score [1]: 4.13
- PBM binding z-score [2]: 6.16
- PBM binding z-score [3]: 6.72
- PBM binding z-score [4]: 4.76
- PBM binding z-score [5]: 5.38
- PBM binding z-score [6]: 5.19
- PBM binding z-score [7]: 0.769
- PBM binding z-score [8]: 4.21

Sequence: CAAACTAGGTCAACGGTCAAAGTCGAGCCAACCA
- PBM binding z-score [1]: 3.76
- PBM binding z-score [2]: 4.94
- PBM binding z-score [3]: 5.4
- PBM binding z-score [4]: 2.12
- PBM binding z-score [5]: 4.02
- PBM binding z-score [6]: 3.14
- PBM binding z-score [7]: 1.31
- PBM binding z-score [8]: 1

Sequence: CTGCCAAGGTGAACAAGGTCGTTGATTACTATTC
- PBM binding z-score [1]: 2
- PBM binding z-score [2]: 1.66
- PBM binding z-score [3]: 1.29
- PBM binding z-score [4]: 1.04
- PBM binding z-score [5]: 1.58
- PBM binding z-score [6]: 3.07
- PBM binding z-score [7]: 1.67
- PBM binding z-score [8]: 1.56

Sequence: TCTGCTAGTTCAGTTGGTCAGCTAACGAGCTGCC
- PBM binding z-score [1]: 0.296
- PBM binding z-score [2]: -0.136
- PBM binding z-score [3]: 0.0684
- PBM binding z-score [4]: 0.659
- PBM binding z-score [5]: -0.391
- PBM binding z-score [6]: -0.312
- PBM binding z-score [7]: -0.718
- PBM binding z-score [8]: -0.523

Sequence: CCTAGTTGATCAAGGTCACACACGCTATAGGTAC
- PBM binding z-score [1]: 4.44
- PBM binding z-score [2]: 4.24
- PBM binding z-score [3]: 4.06
- PBM binding z-score [4]: 2.8
- PBM binding z-score [5]: 4.2
- PBM binding z-score [6]: 4.25
- PBM binding z-score [7]: 4.11
- PBM binding z-score [8]: 4.32

Sequence: TAGCCTAGGTGAGATCGGGCCAGTATACGCTATA
- PBM binding z-score [1]: -0.246
- PBM binding z-score [2]: -0.235
- PBM binding z-score [3]: 0.0324
- PBM binding z-score [4]: -1.2
- PBM binding z-score [5]: -0.204
- PBM binding z-score [6]: 1.52
- PBM binding z-score [7]: -0.733
- PBM binding z-score [8]: -0.357

Sequence: CTACCAAGGTGAACAAGGTCATTGATTACTATTC
- PBM binding z-score [1]: 3.82
- PBM binding z-score [2]: 3.75
- PBM binding z-score [3]: 3.4
- PBM binding z-score [4]: 2.28
- PBM binding z-score [5]: 4.27
- PBM binding z-score [6]: 4.18
- PBM binding z-score [7]: 3.41
- PBM binding z-score [8]: 4.4

Sequence: CCTTACAGGTCACTCCAGGTTATAGCATCGGAGT
- PBM binding z-score [1]: 3.76
- PBM binding z-score [2]: 4.74
- PBM binding z-score [3]: 4.71
- PBM binding z-score [4]: 2.2
- PBM binding z-score [5]: 4.35
- PBM binding z-score [6]: 5.15
- PBM binding z-score [7]: 1.32
- PBM binding z-score [8]: 2.04

Sequence: TCATATAGGTAATACACGTGAAAGTCGGCATCTA
- PBM binding z-score [1]: 0.355
- PBM binding z-score [2]: 0.577
- PBM binding z-score [3]: 0.604
- PBM binding z-score [4]: 1.92
- PBM binding z-score [5]: 0.939
- PBM binding z-score [6]: 0.156
- PBM binding z-score [7]: -0.0139
- PBM binding z-score [8]: 0.589

Sequence: CCTAGTTGGTCAGGAGGTCACACTCCGGATATGA
- PBM binding z-score [1]: 4.21
- PBM binding z-score [2]: 4.74
- PBM binding z-score [3]: 4.43
- PBM binding z-score [4]: 1.03
- PBM binding z-score [5]: 5.04
- PBM binding z-score [6]: 3.4
- PBM binding z-score [7]: 2.46
- PBM binding z-score [8]: 2.5

Sequence: GCTTACGGGTCAAATGTTATAGCATGAATAGAAT
- PBM binding z-score [1]: 2.6
- PBM binding z-score [2]: 4.88
- PBM binding z-score [3]: 4.02
- PBM binding z-score [4]: 2.4
- PBM binding z-score [5]: 5.86
- PBM binding z-score [6]: 2.54
- PBM binding z-score [7]: -0.146
- PBM binding z-score [8]: 1.1

Sequence: CGTGCAAGGTCAGCAGGTCAGTGAAAGCGACGTG
- PBM binding z-score [1]: 4.76
- PBM binding z-score [2]: 6.54
- PBM binding z-score [3]: 7.05
- PBM binding z-score [4]: 2.5
- PBM binding z-score [5]: 5.2
- PBM binding z-score [6]: 4.03
- PBM binding z-score [7]: 2.04
- PBM binding z-score [8]: 1.73

Sequence: TCTAGCTGGCCAGAGGGTCACTCAAGAGGTACGG
- PBM binding z-score [1]: 2.27
- PBM binding z-score [2]: 2.07
- PBM binding z-score [3]: 1.43
- PBM binding z-score [4]: -0.123
- PBM binding z-score [5]: 2.18
- PBM binding z-score [6]: 1.48
- PBM binding z-score [7]: -0.56
- PBM binding z-score [8]: 0.32

Sequence: TCTCGGAGGACACGTAGGTCAGAGCTTTCCAGAG
- PBM binding z-score [1]: 2.65
- PBM binding z-score [2]: 2.17
- PBM binding z-score [3]: 2.67
- PBM binding z-score [4]: 0.656
- PBM binding z-score [5]: 1.04
- PBM binding z-score [6]: 2.44
- PBM binding z-score [7]: 0.686
- PBM binding z-score [8]: 0.567

Sequence: TCTGCTAGGTCAACCATGGTCAGCTAATCTGCTA
- PBM binding z-score [1]: 3.53
- PBM binding z-score [2]: 4.4
- PBM binding z-score [3]: 5.7
- PBM binding z-score [4]: 1.05
- PBM binding z-score [5]: 3.24
- PBM binding z-score [6]: 3.78
- PBM binding z-score [7]: 1.03
- PBM binding z-score [8]: -0.484

Sequence: GCATAAAGGTAATACAAGGTGAAAGTCCGATTGT
- PBM binding z-score [1]: 1.18
- PBM binding z-score [2]: 1.15
- PBM binding z-score [3]: 0.92
- PBM binding z-score [4]: 0.231
- PBM binding z-score [5]: 1.32
- PBM binding z-score [6]: 4.64
- PBM binding z-score [7]: 0.994
- PBM binding z-score [8]: 0.291

Sequence: GCAGTCAGGTGAAACGCAGGTAACTCAGGGTGGC
- PBM binding z-score [1]: 0.205
- PBM binding z-score [2]: 0.634
- PBM binding z-score [3]: 0.376
- PBM binding z-score [4]: -0.235
- PBM binding z-score [5]: 0.237
- PBM binding z-score [6]: 1.8
- PBM binding z-score [7]: 0.308
- PBM binding z-score [8]: -0.682

Sequence: ATCTCTAGGTAAAGTTAGTTCAGTGAATGCAAAT
- PBM binding z-score [1]: 0.802
- PBM binding z-score [2]: 0.673
- PBM binding z-score [3]: 0.531
- PBM binding z-score [4]: 0.563
- PBM binding z-score [5]: 0.331
- PBM binding z-score [6]: 1.94
- PBM binding z-score [7]: 0.737
- PBM binding z-score [8]: 1.35

Sequence: CCTTACGGGTCAACGTTATAGCACGGGTGGTACG
- PBM binding z-score [1]: 3.19
- PBM binding z-score [2]: 4.85
- PBM binding z-score [3]: 4.64
- PBM binding z-score [4]: 0.494
- PBM binding z-score [5]: 5.03
- PBM binding z-score [6]: 2.36
- PBM binding z-score [7]: -0.182
- PBM binding z-score [8]: 0.692
